According to PubChem BioAssay (NCATS):
A number with no mark means an inactive call. Records with an inconclusive call do not appear. A call without a number means that no potency is given here. Active and inactive are the calls of the source. The call rests on the fitted dose curve; in most records, active means well fitted curve in the direction sought with a large enough effect; inconclusive means small, poorly fitted or top-dose-only effect, or another doubt; inactive means no such curve, though single readings can be large; an effect the other way counts as inactive or inconclusive.

How the values were obtained:
[1] = molecular target: Glutathione peroxidase 1 (Homo sapiens) (UniProt P07203); experiment: Primary qHTS Assay for Inhibitors of Recombinant Selenoprotein Glutathione Peroxidase 1 (GPX1) (AID 1845191); further: nearly all actives have a fitted effect of over 65% in size; further: potency means the concentration at half of the fitted maximal effect
Glutathione peroxidase 1 (Homo sapiens), sequence (P07203 whole entry, looked up): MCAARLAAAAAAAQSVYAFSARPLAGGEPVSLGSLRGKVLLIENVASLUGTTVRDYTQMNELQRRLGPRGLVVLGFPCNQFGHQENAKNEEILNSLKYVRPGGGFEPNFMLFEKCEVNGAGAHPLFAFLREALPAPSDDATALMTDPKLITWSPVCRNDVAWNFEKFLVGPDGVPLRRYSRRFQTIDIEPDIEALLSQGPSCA
Method in brief: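 GPX1 10 nM, GR 100 nM, GSH 1 mM, NADPH 0.5 mM, CHP 0.5 mM (final). 30-min cpd preincubation, RT. Ex340/Em450 read t=0, t=15 min.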

[2] = molecular target: Phospholipid hydroperoxide glutathione peroxidase GPX4 (Homo sapiens) (UniProt P36969); experiment: Primary qHTS Assay for Inhibitors of Recombinant Selenoprotein Glutathione Peroxidase 4 (GPX4) (AID 1845192); further: nearly all actives have a fitted effect of over 65% in size; further: potency means the concentration at half of the fitted maximal effect; on activity change, negative = inhibition: series mostly up to about 50 µM
Phospholipid hydroperoxide glutathione peroxidase GPX4 (Homo sapiens), sequence (P36969 whole entry, looked up): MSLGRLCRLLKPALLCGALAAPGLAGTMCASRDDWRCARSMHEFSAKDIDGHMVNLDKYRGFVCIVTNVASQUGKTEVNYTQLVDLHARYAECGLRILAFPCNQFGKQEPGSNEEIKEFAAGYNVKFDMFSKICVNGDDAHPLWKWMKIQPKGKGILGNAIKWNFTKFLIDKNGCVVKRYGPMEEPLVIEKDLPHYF
Method in brief: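 qHTS, GR-coupled: GPX4 200 nM + cpd 30 min RT → GSH 1 mM, NADPH 0.5 mM, GR 100 nM → CHP 0.5 mM start; fluor 340/450 at t0 and t15 min; no-enzyme wells as control.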

[3] = Primary fluorescence-based thiol-reactive (MSTI) qHTS assay for identification of artifact compounds. (AID 1845221); further: nearly all actives have a fitted effect of over 65% in size; further: potency means the concentration at half of the fitted maximal effect
Method in brief: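 MSTI probe at 4 uM final in 2% DMSO/PBS pH 7.4; compounds, 1 h at room temperature in dark. Fluorescence Ex/Em 525/598 nm, normalised to Acetyl-MSTI and MSTI, fitted to 4-parameter Hill.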

[4] = system: Nanoluciferase (engineered Oplophorus gracilirostris luciferase); experiment: Primary Nanoluciferase (NLuc) qHTS assay for identification of artifact compounds. (AID 1845222);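 further: NLuc secreted into diluted conditioned medium of S16 cells; series mostly up to about 54 µM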
Method in brief: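 Using secreted nanoluciferase in S16 culture medium (0.22 um filtered, 1:55 dilution), compounds were preincubated 15 min at RT. Signal was generated with Nano-Glo reagent (1:100) over 5 min.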

[5] = Primary redox qHTS assay for identification of artifact compounds. (AID 1845223)
Method in brief: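 Redox-cycling detection via DTT (250 uM final) oxidation coupled to Amplex Red (25 uM)/HRP (250 mU/mL) in HBSS. 15 min preincubation plus 30 min after DTT, room temperature. Ex/Em 525/598 nm; 4-parameter Hill fit against DMSO and 10 uM DA3003.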

[6] = molecular target: Luciferin 4-monooxygenase (Photinus pyralis) (UniProt P08659); experiment: Primary firefly luciferase (FLuc) qHTS assay for identification of artifact compounds. (AID 1845220); further: nearly all actives have a fitted effect of over 60% in size; further: potency means the concentration at half of the fitted maximal effect; on activity change, negative = inhibition: series mostly up to about 54 µM
Method in brief: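 In this counter-screen for luciferase artifacts, test compounds met substrate (10 uM each luciferin and ATP) before 10 nM enzyme started the reaction. Light output was measured 5 min later.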

Compound: Cc1[nH]c2ccccc2c1C1=C(NCCc2ccc(F)cc2)C(=O)N(C)C1=O
- Potency [1]: inactive
- Potency [2]: inactive
- Potency [3]: 1.5 µM (active)
- Potency [4]: inactive
- Potency [5]: inactive

Compound: C/C=C/c1ccc2oc(-c3ccc(O)c(OC)c3)c(C)c2c1
- Potency [1]: inactive
- Potency [2]: inactive
- Potency [6]: 26.9 µM (active)
- Potency [4]: inactive
- Potency [5]: inactive

Compound: COc1ccc(-n2[nH]c(=O)c3[nH]c4cc(Cl)ccc4c(=O)c3c2=O)c(C)c1
- Potency [1]: inactive
- Potency [2]: inactive
- Potency [6]: inactive
- Potency [5]: inactive

Compound: O=C(O)C1CN(Cc2ccc(-c3nc4cc(Cc5ccccc5F)ccc4s3)c(F)c2)C1
- activity, negative = inhibition [1]: -8.84% [at 9.52 µM]
- activity change, negative = inhibition [2]: 8.48% [at 9.73 µM]
- activity change, negative = inhibition [6]: -1.19% [at 11.6 µM]
- redox activity (% of DA3003) [5]: -6.07% [at 11.5 µM]

Compound: O=C(CSc1nc2c(c(=O)n1-c1ccccc1)SCC2)Nc1ccc(-c2ccccc2)cn1
- Potency [1]: inactive
- Potency [2]: inactive
- Potency [3]: inactive
- Potency [4]: inactive
- Potency [5]: inactive

Compound: N#Cc1ccc(C(=O)N2CCC3(CC2)N=C(N)c2c(F)ccc(F)c2N3)cn1
- Potency [1]: inactive
- Potency [2]: inactive
- Potency [6]: inactive
- Potency [5]: inactive

Compound: COC(=O)C(C)C1CCC2(C)C(=O)C=CC(C)(O)C2C1O (configuration not stated)
- Potency [1]: inactive
- Potency [2]: inactive
- Potency [6]: inactive
- Potency [4]: inactive
- Potency [5]: inactive

Compound: C=CC(C)(C)c1[nH]c2cc3c(cc2c1CC1NC(=O)C2CCCN2C1=O)C=CC(C)(C)O3 (configuration not stated)
- Potency [1]: inactive
- Potency [2]: inactive
- Potency [6]: inactive
- Potency [4]: inactive
- Potency [5]: inactive

Compound: C/C=C/c1ccc(O[C@@H]2O[C@H](CO)[C@@H](O)[C@H](O)[C@H]2O)c(OC)c1
- Potency [1]: inactive
- Potency [2]: inactive
- Potency [6]: inactive
- Potency [5]: inactive

Compound: Cc1ccccc1-n1c([C@H](C)Nc2nc(N)nc3nc[nH]c23)nc2cccc(C)c2c1=O
- Potency [1]: inactive
- Potency [2]: inactive
- Potency [3]: inactive
- Potency [4]: inactive
- Potency [5]: inactive

Compound: CCOC(=O)CCN(C(=O)c1ccc2c(c1)nc(CNc1ccc(C(=N)N)cc1)n2C)c1ccccn1
- Potency [1]: inactive
- Potency [2]: inactive
- Potency [3]: inactive
- Potency [4]: inactive
- Potency [5]: inactive

Compound: C/C(=C\CCC(C)CCO)C(=O)OC1(C)CCC2C(C(=O)O)=COC(OC3OC(CO)C(O)C(O)C3O)C21 (configuration not stated)
- Potency [1]: inactive
- Potency [2]: inactive
- Potency [6]: inactive
- Potency [4]: inactive
- Potency [5]: inactive

Compound: Nc1ccc(-c2cccc3c(=O)cc(N4CCOCC4)oc23)cc1
- Potency [1]: inactive
- Potency [2]: inactive
- Potency [6]: inactive
- Potency [4]: inactive
- Potency [5]: inactive

Compound: CC(C)=CCC/C(C)=C/CCC1(C)Oc2c(c(O)cc3c2CN(C(CCC(=O)O)C(=O)O)C3=O)CC1O (configuration not stated)
- Potency [1]: inactive
- Potency [2]: inactive
- Potency [6]: inactive
- Potency [4]: inactive
- Potency [5]: inactive

Compound: CCn1c(=O)c(-c2ccn[nH]2)cc2c(C)nc(N)nc21
- Potency [1]: 4.09 µM (active)
- Potency [2]: 2.55 µM (active)
- Potency [3]: inactive
- Potency [4]: inactive
- Potency [5]: inactive

Compound: C[C@@H]1O[C@@H](O[C@H]2[C@@H]3C=CO[C@@H](O[C@@H]4O[C@H](CO)[C@@H](O)[C@H](O)[C@H]4O)[C@@H]3[C@@]3(CO)O[C@@H]23)[C@H](OC(=O)/C=C/c2ccc(O)c(O)c2)[C@H](O)[C@H]1O
- Potency [1]: inactive
- Potency [2]: inactive
- Potency [3]: 0.793 µM (active)
- Potency [4]: inactive
- Potency [5]: inactive

Compound: C=C1CCC2C(C)(COC(C)=O)CCCC2(C)C1CCC(C)CC(=O)O (configuration not stated)
- Potency [1]: inactive
- Potency [2]: inactive
- Potency [3]: inactive
- Potency [4]: inactive
- Potency [5]: inactive

Compound: N#C[C@@H]1CCCN1C(=O)CNC12CC3CC(CC(O)(C3)C1)C2
- Potency [1]: inactive
- Potency [2]: inactive
- Potency [3]: inactive
- Potency [4]: inactive
- Potency [5]: inactive

Compound: C=C1CCC2C(C)(C(=O)O)CCCC2(C)C1CC/C(=C\CO)CO (configuration not stated)
- Potency [1]: inactive
- Potency [2]: inactive
- Potency [4]: inactive
- Potency [5]: inactive

Compound: C#CCN(Cc1cc2c(=O)[nH]c(C)nc2cc1Br)c1ccc(C(=O)NCc2cccnc2)cc1
- Potency [1]: inactive
- Potency [2]: inactive
- Potency [3]: inactive
- Potency [4]: inactive
- Potency [5]: inactive

Compound: C#CC[C@H](c1nc2cc(Cl)ccc2c(=O)n1Nc1ccccc1)N(CCCN)C(=O)c1cccc(Cl)c1F
- Potency [1]: inactive
- Potency [6]: inactive
- Potency [3]: inactive
- Potency [4]: inactive
- Potency [5]: inactive

Compound: C=C1C(=O)O[C@@H]2/C=C(\C)C(=O)/C=C/[C@](C)(O)C[C@@H](OC(=O)C(C)C)[C@@H]12
- Potency [1]: inactive
- Potency [2]: inactive
- Potency [4]: inactive
- Potency [5]: inactive

Compound: COc1ccc(C2(O)c3ccccc3NC(=O)C2O)cc1 (configuration not stated)
- Potency [1]: inactive
- Potency [2]: inactive
- Potency [4]: inactive
- Potency [5]: inactive

Compound: CC1COC(Nc2ccc3ncnc(Nc4ccc(OCc5nccs5)c(Cl)c4)c3c2)=N1 (configuration not stated)
- Potency [1]: inactive
- Potency [2]: inactive
- Potency [3]: inactive
- Potency [5]: inactive
